From article PMC7862700, “An all-to-all approach to the identification of sequence-specific readers for epigenetic DNA modifications on cytosine” come the findings set out here.

Common to all, as to assay: DAPPL (digital affinity profiling via proximity ligation, sequencing); 10 mM Tris-HCl pH 7.5, 50 mM NaCl, 1 mM DTT, 4% glycerol, room temperature, 30 min; GST-TFs on glutathione beads, 16-mer random dsDNA library, 0.1% formaldehyde crosslink after washing; high values mean tight binding
One experiment deals with T1, FEV (Homo sapiens, UniProt Q99581 1-238).
T1 sequence: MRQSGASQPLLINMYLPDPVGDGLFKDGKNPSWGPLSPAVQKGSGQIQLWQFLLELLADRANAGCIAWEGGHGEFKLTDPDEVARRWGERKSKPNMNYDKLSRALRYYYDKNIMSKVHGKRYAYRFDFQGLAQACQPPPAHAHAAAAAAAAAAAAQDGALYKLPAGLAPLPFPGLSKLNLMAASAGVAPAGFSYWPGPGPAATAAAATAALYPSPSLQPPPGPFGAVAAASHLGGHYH
To be noted: protein: recombinant; tags: N-terminal GST; dsDNA, one strand shown. Put shortly: (§1)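 Binding signal is each hexamer's read frequency for a factor divided by its frequency in the tag-only sample. The factors were GST-fused human transcription factors from yeast, captured on glutathione beads, DNA-barcoded and pooled with that sample. Pools were incubated with 200 nmole of a random double-stranded 16-mer DNA library in Tris/NaCl/DTT/glycerol buffer at room temperature for 30 min, then washed, crosslinked with 0.1% formaldehyde, proximity-ligated with BsaI/T4 ligase (1 h, 37 °C), PCR-amplified and sequenced on an Illumina NextSeq500.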

In a further experiment the target is ETV5 (Homo sapiens, UniProt P41161 1-510). The conditions noted are these: protein: recombinant; tags: N-terminal GST; dsDNA, one strand shown. In outline:
as §1

Another experiment deals with HSF1 (Homo sapiens, UniProt Q00613 1-529). The conditions noted are these: protein: recombinant; tags: N-terminal GST; chain copies: 3; dsDNA, one strand shown. In outline:
as §1

For the next experiment, the target named is T2, SPIC (Homo sapiens, UniProt Q8N5J4 1-248).
T2 sequence: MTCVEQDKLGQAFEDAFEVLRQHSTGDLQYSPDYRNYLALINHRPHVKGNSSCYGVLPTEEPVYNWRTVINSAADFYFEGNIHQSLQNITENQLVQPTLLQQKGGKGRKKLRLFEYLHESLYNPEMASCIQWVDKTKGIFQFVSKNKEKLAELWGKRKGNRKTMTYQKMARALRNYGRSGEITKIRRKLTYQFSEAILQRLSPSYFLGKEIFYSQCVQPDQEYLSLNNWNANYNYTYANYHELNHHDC
The conditions noted are these: protein: recombinant; tags: N-terminal GST; dsDNA, one strand shown. In outline:
as §1

Another experiment addresses ELF4 (Homo sapiens, UniProt Q99607 1-663). To be noted: protein: recombinant; tags: N-terminal GST; dsDNA, one strand shown. In outline:
as §1

Another experiment deals with T3, ELK4 (Homo sapiens, UniProt P28324-2 1-405).
T3 sequence: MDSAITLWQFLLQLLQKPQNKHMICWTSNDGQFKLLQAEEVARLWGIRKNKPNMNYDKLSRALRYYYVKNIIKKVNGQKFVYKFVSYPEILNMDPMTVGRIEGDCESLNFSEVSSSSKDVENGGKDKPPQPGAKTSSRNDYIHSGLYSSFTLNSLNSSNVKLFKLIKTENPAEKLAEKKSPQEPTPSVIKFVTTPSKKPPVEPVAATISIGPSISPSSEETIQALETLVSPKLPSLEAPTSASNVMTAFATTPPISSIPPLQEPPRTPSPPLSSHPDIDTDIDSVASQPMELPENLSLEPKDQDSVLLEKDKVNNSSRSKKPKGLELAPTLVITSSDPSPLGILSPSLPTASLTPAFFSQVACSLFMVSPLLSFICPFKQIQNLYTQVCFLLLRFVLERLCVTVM
The conditions noted are these: protein: recombinant; tags: N-terminal GST; dsDNA, one strand shown. Put shortly: as §1

The next experiment addresses T4, ETV2 (Homo sapiens, UniProt O00321 1-342).
T4 sequence: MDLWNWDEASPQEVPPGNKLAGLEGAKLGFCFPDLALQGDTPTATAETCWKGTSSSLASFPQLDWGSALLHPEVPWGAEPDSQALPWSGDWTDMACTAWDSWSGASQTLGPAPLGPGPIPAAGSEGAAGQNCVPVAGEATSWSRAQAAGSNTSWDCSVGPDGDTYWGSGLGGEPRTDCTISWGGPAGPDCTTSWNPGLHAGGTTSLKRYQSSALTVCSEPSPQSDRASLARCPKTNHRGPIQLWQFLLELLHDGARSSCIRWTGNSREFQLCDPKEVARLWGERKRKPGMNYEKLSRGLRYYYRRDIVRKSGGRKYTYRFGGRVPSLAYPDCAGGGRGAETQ
The conditions noted are these: protein: recombinant; tags: N-terminal GST; dsDNA, one strand shown. In outline: as §1

The next experiment concerns the target T5, ELF3 (Homo sapiens, UniProt P78545 1-371).
T5 sequence: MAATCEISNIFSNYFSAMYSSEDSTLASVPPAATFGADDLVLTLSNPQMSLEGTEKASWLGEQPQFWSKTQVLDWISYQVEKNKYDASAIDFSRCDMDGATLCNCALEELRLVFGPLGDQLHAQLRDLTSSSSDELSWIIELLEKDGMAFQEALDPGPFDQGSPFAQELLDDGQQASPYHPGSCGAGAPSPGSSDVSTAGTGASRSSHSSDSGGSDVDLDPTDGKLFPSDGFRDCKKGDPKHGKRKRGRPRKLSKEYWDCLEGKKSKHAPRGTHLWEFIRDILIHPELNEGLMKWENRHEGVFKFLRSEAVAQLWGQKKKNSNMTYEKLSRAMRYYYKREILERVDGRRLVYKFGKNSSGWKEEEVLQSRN
To be noted: protein: recombinant; tags: N-terminal GST; dsDNA, one strand shown. In outline:
as §1

Another experiment concerns the target CRX (Homo sapiens, UniProt O43186 1-299). To be noted: protein: recombinant; tags: N-terminal GST; dsDNA, one strand shown. In outline:
as §1

Another experiment has as its target ETV1 (Homo sapiens, UniProt P50549 1-477). The conditions noted are these: protein: recombinant; tags: N-terminal GST; dsDNA, one strand shown. Put shortly: as §1
In the next experiment the target is T6, ERF (Homo sapiens, UniProt P50548 1-548).
T6 sequence: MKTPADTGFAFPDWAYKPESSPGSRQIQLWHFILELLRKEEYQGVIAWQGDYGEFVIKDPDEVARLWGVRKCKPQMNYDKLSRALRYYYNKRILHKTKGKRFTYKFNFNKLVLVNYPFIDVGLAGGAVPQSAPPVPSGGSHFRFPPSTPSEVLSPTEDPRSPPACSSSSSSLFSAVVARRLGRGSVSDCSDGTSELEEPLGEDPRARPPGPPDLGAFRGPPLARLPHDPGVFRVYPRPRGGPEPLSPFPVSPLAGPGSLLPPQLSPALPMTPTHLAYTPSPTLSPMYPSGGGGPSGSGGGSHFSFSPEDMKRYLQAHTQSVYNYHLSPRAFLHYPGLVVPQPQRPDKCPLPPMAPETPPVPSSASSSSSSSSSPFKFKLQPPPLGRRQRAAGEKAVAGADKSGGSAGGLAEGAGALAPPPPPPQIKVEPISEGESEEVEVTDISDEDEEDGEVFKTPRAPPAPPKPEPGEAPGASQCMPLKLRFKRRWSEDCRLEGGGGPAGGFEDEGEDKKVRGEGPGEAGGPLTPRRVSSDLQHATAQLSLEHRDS
To be noted: protein: recombinant; tags: N-terminal GST; dsDNA, one strand shown. Put shortly: as §1

In a further experiment the target is T7, ETV3L (Homo sapiens, UniProt Q6ZN32 1-361).
T7 sequence: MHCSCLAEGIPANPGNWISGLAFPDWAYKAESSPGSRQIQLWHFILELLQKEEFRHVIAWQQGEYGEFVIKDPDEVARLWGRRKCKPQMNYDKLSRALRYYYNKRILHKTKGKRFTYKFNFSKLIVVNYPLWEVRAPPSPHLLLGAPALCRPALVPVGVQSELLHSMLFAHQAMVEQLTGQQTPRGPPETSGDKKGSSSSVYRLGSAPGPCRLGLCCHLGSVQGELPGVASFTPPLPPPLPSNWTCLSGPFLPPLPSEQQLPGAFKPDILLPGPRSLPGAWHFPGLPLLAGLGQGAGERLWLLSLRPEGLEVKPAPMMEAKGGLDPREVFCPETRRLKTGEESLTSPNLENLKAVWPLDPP
The conditions noted are these: protein: recombinant; tags: N-terminal GST; dsDNA, one strand shown. In outline: as §1

Another experiment deals with T8, ETS2 (Homo sapiens, UniProt P15036 1-469).
T8 sequence: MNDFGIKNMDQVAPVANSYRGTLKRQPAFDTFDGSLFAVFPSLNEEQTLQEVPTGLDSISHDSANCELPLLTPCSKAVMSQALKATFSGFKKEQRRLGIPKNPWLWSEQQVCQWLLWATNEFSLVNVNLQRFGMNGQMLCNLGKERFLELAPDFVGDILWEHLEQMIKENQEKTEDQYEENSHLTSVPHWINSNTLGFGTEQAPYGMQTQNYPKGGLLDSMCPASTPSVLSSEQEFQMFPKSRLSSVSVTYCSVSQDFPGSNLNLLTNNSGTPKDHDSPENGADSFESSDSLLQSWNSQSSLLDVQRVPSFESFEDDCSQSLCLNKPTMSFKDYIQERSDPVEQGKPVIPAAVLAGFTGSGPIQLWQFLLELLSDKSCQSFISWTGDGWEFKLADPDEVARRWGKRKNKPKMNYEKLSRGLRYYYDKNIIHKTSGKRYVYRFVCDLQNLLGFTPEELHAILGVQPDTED
The conditions noted are these: protein: recombinant; tags: N-terminal GST; dsDNA, one strand shown. Put shortly: as §1

In the next experiment the target is T9, SPDEF (Homo sapiens, UniProt O95238 1-335).
T9 sequence: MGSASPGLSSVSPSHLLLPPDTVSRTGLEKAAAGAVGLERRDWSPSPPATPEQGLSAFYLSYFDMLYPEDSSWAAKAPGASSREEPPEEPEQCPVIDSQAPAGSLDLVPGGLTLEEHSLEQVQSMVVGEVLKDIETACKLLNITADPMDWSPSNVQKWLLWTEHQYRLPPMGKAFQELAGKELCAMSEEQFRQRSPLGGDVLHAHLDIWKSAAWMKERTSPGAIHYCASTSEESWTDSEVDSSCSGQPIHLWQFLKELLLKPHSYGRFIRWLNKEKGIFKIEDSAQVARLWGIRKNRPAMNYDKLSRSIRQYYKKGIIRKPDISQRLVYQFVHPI
The conditions noted are these: protein: recombinant; tags: N-terminal GST; dsDNA, one strand shown. Put shortly:
as §1

For another experiment, the target named is T10, ETV7 (Homo sapiens, UniProt Q9Y603 1-341).
T10 sequence: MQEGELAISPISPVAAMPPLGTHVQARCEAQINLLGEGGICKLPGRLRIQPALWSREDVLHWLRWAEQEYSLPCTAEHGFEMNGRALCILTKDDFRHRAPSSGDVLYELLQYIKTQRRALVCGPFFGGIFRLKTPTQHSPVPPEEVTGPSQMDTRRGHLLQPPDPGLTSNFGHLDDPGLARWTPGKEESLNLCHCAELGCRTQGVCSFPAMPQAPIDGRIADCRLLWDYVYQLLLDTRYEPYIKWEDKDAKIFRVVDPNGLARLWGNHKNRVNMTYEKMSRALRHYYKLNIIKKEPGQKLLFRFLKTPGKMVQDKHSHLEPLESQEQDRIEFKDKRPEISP
To be noted: protein: recombinant; tags: N-terminal GST; dsDNA, one strand shown. In outline:
as §1

The target in another experiment is T11, ELF5 (Homo sapiens, UniProt Q9UKW6-2 1-255).
T11 sequence: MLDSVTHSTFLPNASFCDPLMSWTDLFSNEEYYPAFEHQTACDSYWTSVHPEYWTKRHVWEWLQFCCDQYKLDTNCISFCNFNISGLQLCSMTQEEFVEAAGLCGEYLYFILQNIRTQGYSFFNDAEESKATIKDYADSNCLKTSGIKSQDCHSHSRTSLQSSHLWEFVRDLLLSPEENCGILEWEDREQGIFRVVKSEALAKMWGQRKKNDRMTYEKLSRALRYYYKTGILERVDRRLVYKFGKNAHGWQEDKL
To be noted: protein: recombinant; tags: N-terminal GST; dsDNA, one strand shown. Put shortly: as §1

Another experiment has as its target T12, ETV3 (Homo sapiens, UniProt P41162-2 1-143).
T12 sequence: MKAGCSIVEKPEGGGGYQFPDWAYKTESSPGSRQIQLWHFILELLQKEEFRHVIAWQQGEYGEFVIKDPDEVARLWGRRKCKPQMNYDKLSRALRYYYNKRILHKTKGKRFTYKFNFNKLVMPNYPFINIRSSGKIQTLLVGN
To be noted: protein: recombinant; tags: N-terminal GST; dsDNA, one strand shown. Put shortly:
as §1

Another experiment has as its target ETV6 (Homo sapiens, UniProt P41212 1-452). To be noted: protein: recombinant; tags: N-terminal GST; dsDNA, one strand shown. In outline: as §1

Chain of ETV1 (P50549 whole entry): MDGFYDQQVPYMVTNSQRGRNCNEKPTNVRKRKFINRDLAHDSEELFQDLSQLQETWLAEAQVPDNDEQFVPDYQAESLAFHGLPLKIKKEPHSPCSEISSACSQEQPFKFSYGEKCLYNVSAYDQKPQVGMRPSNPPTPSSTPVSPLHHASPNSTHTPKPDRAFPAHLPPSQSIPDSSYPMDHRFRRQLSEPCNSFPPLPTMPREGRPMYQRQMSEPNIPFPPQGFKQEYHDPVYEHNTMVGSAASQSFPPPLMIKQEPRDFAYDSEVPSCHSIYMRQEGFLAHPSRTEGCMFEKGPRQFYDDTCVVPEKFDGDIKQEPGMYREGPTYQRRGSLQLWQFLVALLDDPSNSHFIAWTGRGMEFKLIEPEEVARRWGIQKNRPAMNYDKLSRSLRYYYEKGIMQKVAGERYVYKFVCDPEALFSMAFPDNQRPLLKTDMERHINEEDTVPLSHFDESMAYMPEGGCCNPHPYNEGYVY
Chain of HSF1 (Q00613 whole entry): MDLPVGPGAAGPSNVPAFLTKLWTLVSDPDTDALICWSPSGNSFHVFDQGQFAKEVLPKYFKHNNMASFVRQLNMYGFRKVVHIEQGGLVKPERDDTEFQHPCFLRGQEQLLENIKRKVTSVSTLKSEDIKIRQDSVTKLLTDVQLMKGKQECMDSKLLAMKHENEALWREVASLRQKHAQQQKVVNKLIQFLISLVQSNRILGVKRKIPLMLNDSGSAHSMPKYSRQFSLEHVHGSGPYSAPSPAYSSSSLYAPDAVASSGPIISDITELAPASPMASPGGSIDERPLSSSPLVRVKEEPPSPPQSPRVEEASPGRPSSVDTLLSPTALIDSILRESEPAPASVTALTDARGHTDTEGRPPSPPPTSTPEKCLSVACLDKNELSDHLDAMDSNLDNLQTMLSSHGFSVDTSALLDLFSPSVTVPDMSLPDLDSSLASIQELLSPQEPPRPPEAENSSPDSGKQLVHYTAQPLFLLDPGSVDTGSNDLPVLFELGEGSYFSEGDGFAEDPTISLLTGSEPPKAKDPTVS
Chain of CRX (O43186 whole entry): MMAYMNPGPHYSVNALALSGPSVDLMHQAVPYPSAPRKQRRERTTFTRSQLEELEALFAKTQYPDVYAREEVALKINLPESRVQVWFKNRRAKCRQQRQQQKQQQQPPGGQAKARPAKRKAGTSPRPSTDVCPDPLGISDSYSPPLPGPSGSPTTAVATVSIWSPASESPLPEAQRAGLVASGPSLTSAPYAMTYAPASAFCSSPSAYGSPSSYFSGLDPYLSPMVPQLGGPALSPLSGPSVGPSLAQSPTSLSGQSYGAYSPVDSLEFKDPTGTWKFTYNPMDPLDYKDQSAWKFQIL
Chain of ELF4 (Q99607 whole entry): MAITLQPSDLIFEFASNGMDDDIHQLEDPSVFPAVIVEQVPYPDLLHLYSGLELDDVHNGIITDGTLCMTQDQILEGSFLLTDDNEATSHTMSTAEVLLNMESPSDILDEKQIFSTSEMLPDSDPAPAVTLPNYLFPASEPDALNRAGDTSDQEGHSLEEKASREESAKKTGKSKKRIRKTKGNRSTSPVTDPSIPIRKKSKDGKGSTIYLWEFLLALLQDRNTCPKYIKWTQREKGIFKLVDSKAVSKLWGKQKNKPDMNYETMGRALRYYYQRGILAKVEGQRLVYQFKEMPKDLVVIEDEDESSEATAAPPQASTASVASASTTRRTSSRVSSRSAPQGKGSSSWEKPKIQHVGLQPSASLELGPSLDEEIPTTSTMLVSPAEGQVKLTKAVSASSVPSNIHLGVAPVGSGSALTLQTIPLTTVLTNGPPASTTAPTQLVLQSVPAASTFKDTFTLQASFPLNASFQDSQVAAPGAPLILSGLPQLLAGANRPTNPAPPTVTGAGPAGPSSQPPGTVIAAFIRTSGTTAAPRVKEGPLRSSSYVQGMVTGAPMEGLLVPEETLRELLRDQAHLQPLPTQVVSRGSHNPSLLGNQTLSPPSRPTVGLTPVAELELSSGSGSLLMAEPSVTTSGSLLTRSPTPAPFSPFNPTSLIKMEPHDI
Chain of ETV6 (P41212 whole entry): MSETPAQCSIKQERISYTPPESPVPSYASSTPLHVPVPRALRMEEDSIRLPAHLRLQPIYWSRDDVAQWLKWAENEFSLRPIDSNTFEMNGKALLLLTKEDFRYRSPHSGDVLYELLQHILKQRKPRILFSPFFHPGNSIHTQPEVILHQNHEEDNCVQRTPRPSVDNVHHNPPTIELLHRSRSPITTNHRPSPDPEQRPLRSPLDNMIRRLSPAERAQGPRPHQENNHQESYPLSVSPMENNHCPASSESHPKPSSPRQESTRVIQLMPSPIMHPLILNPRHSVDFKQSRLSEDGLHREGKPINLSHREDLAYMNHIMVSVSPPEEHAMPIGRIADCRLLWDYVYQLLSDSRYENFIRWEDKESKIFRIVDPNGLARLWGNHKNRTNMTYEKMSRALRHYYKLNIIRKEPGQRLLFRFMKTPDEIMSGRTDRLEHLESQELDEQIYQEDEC
Chain of ETV5 (P41161 whole entry): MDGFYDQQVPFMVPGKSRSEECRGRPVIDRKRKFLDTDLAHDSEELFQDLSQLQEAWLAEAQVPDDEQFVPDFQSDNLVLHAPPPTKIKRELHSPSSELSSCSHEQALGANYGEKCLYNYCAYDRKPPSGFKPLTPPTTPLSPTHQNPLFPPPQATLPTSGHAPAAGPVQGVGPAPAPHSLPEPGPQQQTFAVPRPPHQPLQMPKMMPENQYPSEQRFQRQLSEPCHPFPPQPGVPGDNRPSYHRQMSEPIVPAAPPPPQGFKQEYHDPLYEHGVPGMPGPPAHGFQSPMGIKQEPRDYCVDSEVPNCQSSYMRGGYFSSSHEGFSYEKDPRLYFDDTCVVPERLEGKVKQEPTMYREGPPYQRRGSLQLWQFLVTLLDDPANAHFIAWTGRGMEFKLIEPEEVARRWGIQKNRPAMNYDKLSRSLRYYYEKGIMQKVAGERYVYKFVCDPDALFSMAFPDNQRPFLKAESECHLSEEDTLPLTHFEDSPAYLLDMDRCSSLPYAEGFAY

In the case of GCATTT, the binding signal was 1.57 fold enrichment (6-mer frequency, TF over GST control) with FEV; 1.38 fold enrichment (6-mer frequency, TF over GST control) in the experiment with ETV5; 1.15 fold enrichment (6-mer frequency, TF over GST control) with HSF1; 1.37 fold enrichment (6-mer frequency, TF over GST control) with SPIC; 1.4 fold enrichment (6-mer frequency, TF over GST control) with ELF4; 1.27 fold enrichment (6-mer frequency, TF over GST control) with ELK4. Besides, the binding signal with ETV2 is 1.25 fold enrichment (6-mer frequency, TF over GST control); with ELF3, 1.33 fold enrichment (6-mer frequency, TF over GST control); in the experiment with CRX, 1.16 fold enrichment (6-mer frequency, TF over GST control); with ETV1, 1.37 fold enrichment (6-mer frequency, TF over GST control); with ERF, 1.31 fold enrichment (6-mer frequency, TF over GST control); with ETV3L, 1.35 fold enrichment (6-mer frequency, TF over GST control). The binding signal was 1.34 fold enrichment (6-mer frequency, TF over GST control) with ETS2; 1.36 fold enrichment (6-mer frequency, TF over GST control) with SPDEF; 1.31 fold enrichment (6-mer frequency, TF over GST control) with ETV7; 1.4 fold enrichment (6-mer frequency, TF over GST control) with ELF5; 1.36 fold enrichment (6-mer frequency, TF over GST control) in the experiment with ETV3; 1.39 fold enrichment (6-mer frequency, TF over GST control) in the experiment with ETV6.
